# Measurements: publication PMC11006913
# What was measured:
# Assay in all cases: PBM; 200 nM protein, PBS
# Conditions in all cases: dsDNA, one strand shown
# HOXA4 [1] = target: HOXA4 (Homo sapiens, UniProt Q00056 201-287, W262R)
# HOXB6 [2] = target: HOXB6 (Homo sapiens, UniProt P17509 132-218, K202E)
# HOXA4 [3] = target: HOXA4 (Homo sapiens, UniProt Q00056 201-287)
# HOXB6 [4] = target: HOXB6 (Homo sapiens, UniProt P17509 132-218)
# HOXA4 [5] = target: HOXA4 (Homo sapiens, UniProt Q00056 201-287, R217L)
# HOXA4 [6] = target: HOXA4 (Homo sapiens, UniProt Q00056 201-287, W262F)
# ALX3 [7] = target: ALX3 (Homo sapiens, UniProt O95076 139-225, N203Q)
# ALX3 [8] = target: ALX3 (Homo sapiens, UniProt O95076 139-225)
# ALX3 [9] = target: ALX3 (Homo sapiens, UniProt O95076 139-225, L168Q)
# ALX3 [10] = target: ALX3 (Homo sapiens, UniProt O95076 139-225, L168V)
# ALX3 [11] = target: ALX3 (Homo sapiens, UniProt O95076 139-225, N203S)
# MSX2 [12] = target: MSX2 (Homo sapiens, UniProt P35548 130-214, R199I)
# MSX2 [13] = target: MSX2 (Homo sapiens, UniProt P35548 130-214)
# MSX2 [14] = target: MSX2 (Homo sapiens, UniProt P35548 130-214, F161Y)
# HOXA2 [15] = target: HOXA2 (Homo sapiens, UniProt O43364 129-215, R185K)
# HOXA2 [16] = target: HOXA2 (Homo sapiens, UniProt O43364 129-215, R185T)
# HOXA2 [17] = target: HOXA2 (Homo sapiens, UniProt O43364 129-215, Y150S)
# HOXA2 [18] = target: HOXA2 (Homo sapiens, UniProt O43364 129-215)
# Chain of HOXA2 (Homo sapiens, UniProt O43364 129-215) (O43364 129-215): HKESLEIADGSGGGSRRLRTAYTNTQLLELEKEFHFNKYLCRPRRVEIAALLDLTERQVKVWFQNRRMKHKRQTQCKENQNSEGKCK
# Chain of HOXB6 (Homo sapiens, UniProt P17509 132-218) (P17509 132-218): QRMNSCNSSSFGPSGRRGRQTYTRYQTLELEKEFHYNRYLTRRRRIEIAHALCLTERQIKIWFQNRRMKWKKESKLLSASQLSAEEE
# Chain of HOXA4 (Homo sapiens, UniProt Q00056 201-287) (Q00056 201-287): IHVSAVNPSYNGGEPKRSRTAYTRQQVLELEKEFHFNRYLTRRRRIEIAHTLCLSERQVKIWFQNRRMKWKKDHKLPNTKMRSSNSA
# Chain of HOXA4 (Homo sapiens, UniProt Q00056 201-287, W262R) (Q00056 201-287 W262R): as the sequence (Q00056 201-287) above, with W62R counted along it
# Chain of HOXA4 (Homo sapiens, UniProt Q00056 201-287, W262F) (Q00056 201-287 W262F): as the sequence (Q00056 201-287) above, with W62F counted along it
# Chain of HOXA4 (Homo sapiens, UniProt Q00056 201-287, R217L) (Q00056 201-287 R217L): as the sequence (Q00056 201-287) above, with R17L counted along it
# Chain of HOXB6 (Homo sapiens, UniProt P17509 132-218, K202E) (P17509 132-218 K202E): as the sequence (P17509 132-218) above, with K71E counted along it
# Chain of ALX3 (Homo sapiens, UniProt O95076 139-225, N203Q) (O95076 139-225 N203Q): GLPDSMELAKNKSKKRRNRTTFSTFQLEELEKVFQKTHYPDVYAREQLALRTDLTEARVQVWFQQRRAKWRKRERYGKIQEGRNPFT
# Chain of ALX3 (Homo sapiens, UniProt O95076 139-225, L168Q) (O95076 139-225 L168Q): as the sequence (O95076 139-225 N203Q) above, with L30Q, Q65N counted along it
# Chain of ALX3 (Homo sapiens, UniProt O95076 139-225) (O95076 139-225): as the sequence (O95076 139-225 N203Q) above, with Q65N counted along it
# Chain of HOXA2 (Homo sapiens, UniProt O43364 129-215, R185K) (O43364 129-215 R185K): as the sequence (O43364 129-215) above, with R57K counted along it
# Chain of ALX3 (Homo sapiens, UniProt O95076 139-225, N203S) (O95076 139-225 N203S): as the sequence (O95076 139-225 N203Q) above, with Q65S counted along it
# Chain of ALX3 (Homo sapiens, UniProt O95076 139-225, L168V) (O95076 139-225 L168V): as the sequence (O95076 139-225 N203Q) above, with L30V, Q65N counted along it
# Chain of HOXA2 (Homo sapiens, UniProt O43364 129-215, Y150S) (O43364 129-215 Y150S): as the sequence (O43364 129-215) above, with Y22S counted along it
# Chain of MSX2 (Homo sapiens, UniProt P35548 130-214) (P35548 130-214): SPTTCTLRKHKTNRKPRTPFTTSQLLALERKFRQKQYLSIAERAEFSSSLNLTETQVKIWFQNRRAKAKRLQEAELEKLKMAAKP
# Chain of MSX2 (Homo sapiens, UniProt P35548 130-214, F161Y) (P35548 130-214 F161Y): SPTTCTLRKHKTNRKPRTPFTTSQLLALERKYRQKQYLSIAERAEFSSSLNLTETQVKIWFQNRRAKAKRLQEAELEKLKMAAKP
# Chain of HOXA2 (Homo sapiens, UniProt O43364 129-215, R185T) (O43364 129-215 R185T): as the sequence (O43364 129-215) above, with R57T counted along it
# Chain of MSX2 (Homo sapiens, UniProt P35548 130-214, R199I) (P35548 130-214 R199I): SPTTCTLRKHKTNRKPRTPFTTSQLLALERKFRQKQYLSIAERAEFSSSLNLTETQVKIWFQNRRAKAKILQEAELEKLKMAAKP
sequence,measurement,setting,value
ATCATAAG,binding signal,HOXA4 [1],"10.4 upbm affinity estimate (log intensity, higher = more binding, comparable within an allelic series)"
same,binding signal,HOXB6 [2],"9.66 upbm affinity estimate (log intensity, higher = more binding, comparable within an allelic series)"
same,binding signal,HOXA4 [3],"11.8 upbm affinity estimate (log intensity, higher = more binding, comparable within an allelic series)"
same,binding signal,HOXB6 [4],"10.3 upbm affinity estimate (log intensity, higher = more binding, comparable within an allelic series)"
CATTAACG,binding signal,HOXA4 [1],"10.6 upbm affinity estimate (log intensity, higher = more binding, comparable within an allelic series)"
same,binding signal,HOXB6 [2],"9.9 upbm affinity estimate (log intensity, higher = more binding, comparable within an allelic series)"
same,binding signal,HOXA4 [5],"11.8 upbm affinity estimate (log intensity, higher = more binding, comparable within an allelic series)"
same,binding signal,HOXA4 [3],"13.6 upbm affinity estimate (log intensity, higher = more binding, comparable within an allelic series)"
same,binding signal,HOXA4 [6],"11.4 upbm affinity estimate (log intensity, higher = more binding, comparable within an allelic series)"
same,binding signal,HOXB6 [4],"11.6 upbm affinity estimate (log intensity, higher = more binding, comparable within an allelic series)"
CCCCCCGA,binding signal,HOXA4 [1],"9.72 upbm affinity estimate (log intensity, higher = more binding, comparable within an allelic series)"
same,binding signal,HOXA4 [5],"9.69 upbm affinity estimate (log intensity, higher = more binding, comparable within an allelic series)"
same,binding signal,ALX3 [7],"7.7 upbm affinity estimate (log intensity, higher = more binding, comparable within an allelic series)"
same,binding signal,HOXA4 [3],"9.77 upbm affinity estimate (log intensity, higher = more binding, comparable within an allelic series)"
same,binding signal,ALX3 [8],"7.94 upbm affinity estimate (log intensity, higher = more binding, comparable within an allelic series)"
same,binding signal,ALX3 [9],"7.67 upbm affinity estimate (log intensity, higher = more binding, comparable within an allelic series)"
same,binding signal,ALX3 [10],"7.65 upbm affinity estimate (log intensity, higher = more binding, comparable within an allelic series)"
same,binding signal,HOXA4 [6],"9.57 upbm affinity estimate (log intensity, higher = more binding, comparable within an allelic series)"
same,binding signal,ALX3 [11],"7.71 upbm affinity estimate (log intensity, higher = more binding, comparable within an allelic series)"
AGGGCGGG,binding signal,HOXA4 [1],"9.85 upbm affinity estimate (log intensity, higher = more binding, comparable within an allelic series)"
same,binding signal,HOXA4 [5],"9.99 upbm affinity estimate (log intensity, higher = more binding, comparable within an allelic series)"
same,binding signal,MSX2 [12],"9.58 upbm affinity estimate (log intensity, higher = more binding, comparable within an allelic series)"
same,binding signal,HOXA4 [3],"10 upbm affinity estimate (log intensity, higher = more binding, comparable within an allelic series)"
same,binding signal,MSX2 [13],"9.55 upbm affinity estimate (log intensity, higher = more binding, comparable within an allelic series)"
same,binding signal,MSX2 [14],"9.62 upbm affinity estimate (log intensity, higher = more binding, comparable within an allelic series)"
same,binding signal,HOXA4 [6],"10.1 upbm affinity estimate (log intensity, higher = more binding, comparable within an allelic series)"
CATTAATC,binding signal,HOXA4 [1],"10.5 upbm affinity estimate (log intensity, higher = more binding, comparable within an allelic series)"
same,binding signal,HOXA4 [5],"11.9 upbm affinity estimate (log intensity, higher = more binding, comparable within an allelic series)"
same,binding signal,HOXA2 [15],"13.2 upbm affinity estimate (log intensity, higher = more binding, comparable within an allelic series)"
same,binding signal,HOXA4 [3],"13.6 upbm affinity estimate (log intensity, higher = more binding, comparable within an allelic series)"
same,binding signal,HOXA4 [6],"11.3 upbm affinity estimate (log intensity, higher = more binding, comparable within an allelic series)"
CCCCCTAG,binding signal,HOXA4 [1],"9.8 upbm affinity estimate (log intensity, higher = more binding, comparable within an allelic series)"
same,binding signal,HOXB6 [2],"8.81 upbm affinity estimate (log intensity, higher = more binding, comparable within an allelic series)"
same,binding signal,HOXA4 [5],"9.86 upbm affinity estimate (log intensity, higher = more binding, comparable within an allelic series)"
same,binding signal,HOXA4 [3],"9.77 upbm affinity estimate (log intensity, higher = more binding, comparable within an allelic series)"
same,binding signal,HOXA4 [6],"9.73 upbm affinity estimate (log intensity, higher = more binding, comparable within an allelic series)"
same,binding signal,HOXB6 [4],"8.86 upbm affinity estimate (log intensity, higher = more binding, comparable within an allelic series)"
CGAGGGCG,binding signal,HOXA4 [1],"9.7 upbm affinity estimate (log intensity, higher = more binding, comparable within an allelic series)"
same,binding signal,HOXA4 [5],"9.75 upbm affinity estimate (log intensity, higher = more binding, comparable within an allelic series)"
same,binding signal,ALX3 [7],"7.74 upbm affinity estimate (log intensity, higher = more binding, comparable within an allelic series)"
same,binding signal,HOXA4 [3],"9.8 upbm affinity estimate (log intensity, higher = more binding, comparable within an allelic series)"
same,binding signal,ALX3 [8],"7.69 upbm affinity estimate (log intensity, higher = more binding, comparable within an allelic series)"
same,binding signal,ALX3 [9],"7.78 upbm affinity estimate (log intensity, higher = more binding, comparable within an allelic series)"
same,binding signal,ALX3 [10],"7.76 upbm affinity estimate (log intensity, higher = more binding, comparable within an allelic series)"
same,binding signal,HOXA4 [6],"9.89 upbm affinity estimate (log intensity, higher = more binding, comparable within an allelic series)"
same,binding signal,ALX3 [11],"7.73 upbm affinity estimate (log intensity, higher = more binding, comparable within an allelic series)"
GCCCCCAC,binding signal,HOXA4 [1],"9.79 upbm affinity estimate (log intensity, higher = more binding, comparable within an allelic series)"
same,binding signal,HOXB6 [2],"9.03 upbm affinity estimate (log intensity, higher = more binding, comparable within an allelic series)"
same,binding signal,HOXA4 [5],"9.73 upbm affinity estimate (log intensity, higher = more binding, comparable within an allelic series)"
same,binding signal,HOXA4 [3],"9.63 upbm affinity estimate (log intensity, higher = more binding, comparable within an allelic series)"
same,binding signal,HOXA4 [6],"9.84 upbm affinity estimate (log intensity, higher = more binding, comparable within an allelic series)"
same,binding signal,HOXB6 [4],"8.92 upbm affinity estimate (log intensity, higher = more binding, comparable within an allelic series)"
AGGGCTCC,binding signal,HOXA4 [1],"9.75 upbm affinity estimate (log intensity, higher = more binding, comparable within an allelic series)"
same,binding signal,HOXA2 [16],"7.29 upbm affinity estimate (log intensity, higher = more binding, comparable within an allelic series)"
same,binding signal,HOXA4 [5],"9.79 upbm affinity estimate (log intensity, higher = more binding, comparable within an allelic series)"
same,binding signal,HOXA2 [15],"10.4 upbm affinity estimate (log intensity, higher = more binding, comparable within an allelic series)"
same,binding signal,HOXA4 [3],"9.81 upbm affinity estimate (log intensity, higher = more binding, comparable within an allelic series)"
same,binding signal,HOXA2 [17],"10.3 upbm affinity estimate (log intensity, higher = more binding, comparable within an allelic series)"
same,binding signal,HOXA4 [6],"9.81 upbm affinity estimate (log intensity, higher = more binding, comparable within an allelic series)"
same,binding signal,HOXA2 [18],"7.22 upbm affinity estimate (log intensity, higher = more binding, comparable within an allelic series)"
